# Reference: PubChem BioAssay (NCI)
# This is part of a sample that, as a whole, favours compounds with a hit. Of some 83,000 tested, about 20% had one in any assay.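 In brief: 96-well plates, 48 h treatment, single concentration, percent growth endpoint.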 A number with no mark means an inactive call. Active and inactive are the calls of the source. The calls were made as follows: active = growth percent below 10; inactive = the rest.
# Key:
# Test in all cases: NCI-60 one-dose screen, 48 h (100 = growth as untreated, 0 = no growth, -100 = all killed)
# HCT-15 colon = conditions: 10 µM unless noted
# HT29 colon = conditions: 10 µM unless noted
# SNB-75 CNS = conditions: 10 µM unless noted
# SNB-19 CNS = conditions: 10 µM unless noted
# U251 CNS = conditions: 10 µM unless noted
# PC-3 prostate = conditions: 10 µM unless noted
# SK-MEL-5 melanoma = conditions: 10 µM unless noted
# UACC-62 melanoma = conditions: 10 µM unless noted
# LOX IMVI melanoma = conditions: 10 µM unless noted
# SK-MEL-28 melanoma = conditions: 10 µM unless noted
# SK-MEL-2 melanoma = conditions: 10 µM unless noted
# EKVX NSCLC = conditions: 10 µM unless noted
# SN12C renal = conditions: 10 µM unless noted
# UO-31 renal = conditions: 10 µM unless noted
# TK-10 renal = conditions: 10 µM unless noted
# ACHN renal = conditions: 10 µM unless noted
# CAKI-1 renal = conditions: 10 µM unless noted
# A498 renal = conditions: 10 µM
# HL-60(TB) leukemia = conditions: 10 µM unless noted
# CCRF-CEM leukemia = conditions: 10 µM unless noted
SMILES,growth (HCT-15 colon),growth (HT29 colon),growth (SNB-75 CNS),growth (SNB-19 CNS),growth (U251 CNS),growth (PC-3 prostate),growth (SK-MEL-5 melanoma),growth (UACC-62 melanoma),growth (LOX IMVI melanoma),growth (SK-MEL-28 melanoma),growth (SK-MEL-2 melanoma),growth (EKVX NSCLC),growth (SN12C renal),growth (UO-31 renal),growth (TK-10 renal),growth (ACHN renal),growth (CAKI-1 renal),growth (A498 renal),growth (HL-60(TB) leukemia),growth (CCRF-CEM leukemia)
C=CC1=C[C@@H]2[C@@H]3O[C@]4(CC[C@H](O4)[C@@H](C)C[C@@H](O)C3=O)C[C@H](O)C3=NCC[C@@]32CC1,-13.9% (active),-13.6% (active),-95.8% (active),-16.2% (active),-7% (active),-20.1% (active),-90.2% (active),-68.3% (active),-59.9% (active),-59.8% (active),-45.1% (active),-29.1% (active),-15% (active),-38.8% (active),-21% (active),-64.8% (active),-11.4% (active),-82.6% (active),-5.3% (active),4.16% (active)
O=Cc1cn(Cc2ccc(Cl)cc2)c2ccccc12,89.7%,106%,86.7%,89.7%,75.5%,82.3%,94.4%,-0.449% (active),88.2%,96.4%,82.7%,88.9%,89.6%,61.4%,0.213% (active),91.6%,-20.8% (active),-89.8% (active),97.7%,89.6%
COc1cc2c(cc1OCCCCn1c(-c3cccs3)nc3ccccc31)N=C[C@@H]1CCCN1C2=O,-11.9% (active),2.34% (active),-65.4% (active),10.5%,-2.52% (active),-4.05% (active),-80% (active),-91.1% (active),-48.9% (active),-37.4% (active),-52.4% (active),4.43% (active),2.49% (active),-58.3% (active),-22.8% (active),-10% (active),-22% (active),-53.9% (active),-18.7% (active),-25.7% (active)
COc1ccc(/C=C/c2cc(OC)c(OC)c(OC)c2)cc1NC(=O)/C=C/c1ccc(F)cc1,25.2%,9.9% (active),3.26% (active),33.5%,36.8%,28.7%,7.06% (active),35.5%,39%,47.2%,49.6%,47.3%,39.6%,39%,88.4%,48.4%,33.9%,-3.96% (active),-20% (active),11%
C/C(=C\c1cc(C(F)(F)F)nn1CCNC(=O)OC(C)(C)C)[C@@H]1C[C@@H]2O[C@]2(C)CCC[C@H](C)[C@H](O)[C@@H](C)C(=O)C(C)(C)[C@@H](O)CC(=O)O1,39.5%,23.6%,37.2%,65.4%,61.4%,32%,38.8%,40.7%,55.9%,79.2%,75.1%,65%,87%,49.5%,69.2%,74.6%,47.1%,49.3%,14.1%,67.2%
Oc1c(O)c(Cl)c(Cl)c(Cl)c1Cl,26.3%,62.7%,36.7%,29.7%,38.9%,34.5%,22.5%,3.58% (active),24.4%,51.4%,39.1%,36.6%,31.6%,3.66% (active),73.4%,32.2%,81.7%,63.7%,24.9%,35.3%
O=C1NC(=O)C(=Cc2cn(C(=O)c3ccccc3)c3ccccc23)C(=O)N1,101%,97%,73.1%,97.6%,102%,79.4%,92.3%,85.9%,90.8%,111%,96.5%,97.5%,91.9%,64.2%,138%,93.5%,92.8%,115%,108%,104%
COC1OC(CO)C(O)C(O)[CH]1[Hg][O]C(C)=O (configuration not stated),87.1%,79.8%,77.3%,94.4%,67.7%,87.9%,86.2%,85.9%,82.3%,97.5%,107%,111%,88.5%,101%,111%,98.5%,101%,106%,94.6%,96.1%
CC(=O)OCc1cc[c]([Hg][Cl])o1,5.8% (active),46%,42.7%,45.2%,7.54% (active),43.8%,42.6%,47.8%,-50.5% (active),12.3%,64.9%,78.8%,55.9%,83.1%,127%,60.8%,25.9%,123%,-25.1% (active),-20% (active)
c1cnc2[nH]cc(-c3csc(-c4cn(CCCCN5CCOCC5)c5ccccc45)n3)c2c1,5.17% (active),-44.6% (active),35.4%,57.5%,20%,25.9%,51.2%,68.9%,20.8%,-71.1% (active),87.8%,64%,67%,25.4%,64.4%,32.4%,44.3%,56.8%,-58.2% (active),10.1%
C/C(=C\c1ccn(-c2ccc(N)c(F)c2)n1)[C@@H]1C[C@@H]2O[C@]2(C)CCC[C@H](C)[C@H](O)[C@@H](C)C(=O)C(C)(C)[C@@H](O)CC(=O)O1,11.4%,14.9%,-16.9% (active),38.4%,24%,14.7%,14.7%,21.7%,32.4%,58.3%,23.2%,42.2%,35.7%,36.9%,44.6%,44.6%,37.5%,13%,5.44% (active),12.1%
C=CC[Se]C(=O)c1ccccc1OC(C)=O,17.8%,14.4%,-65.1% (active),-23.2% (active),-44% (active),-28.3% (active),-35.7% (active),-15.2% (active),21.7%,4.12% (active),37.2%,-30.8% (active),-18.4% (active),-53.5% (active),12.5%,-26.6% (active),-9.51% (active),-3.97% (active),-45.7% (active),5.37% (active)
COc1cccc2c1c(C(=O)C(=O)Nc1cc(C)no1)cn2Cc1ccc(F)cc1,29.5%,24.8%,53.6%,66%,51.7%,62.5%,36.3%,38.7%,56.1%,68.3%,75.1%,78.9%,62.2%,57.5%,82.6%,88.6%,86.7%,,1.01% (active),66.6%
COc1cc(NCCCN=C(N)N)c2ncccc2c1,98.6%,83.9%,73.4%,81.8%,58.5%,83.7%,72.1%,90.3%,104%,99.6%,27.8%,70.6%,2.57% (active),89.4%,80%,100%,97.9%,73.6%,,95.8%
CC[C@H](C)[C@H](NC(=O)[C@H]1CCCCN1C)C(=O)N(C)[C@H](C[C@@H](OC(C)=O)c1cccc(C(=O)N[C@@H](Cc2ccccc2)C[C@H](C)C(=O)O)n1)C(C)C,9.38% (active),-13.2% (active),8.07% (active),26.9%,13.6%,25.4%,-24.5% (active),40.4%,15.3%,69.3%,36.3%,59.6%,28.1%,44.7%,29%,32.3%,13.7%,-2.46% (active),,16.8%
